Bioassay records deposited in PubChem by several laboratories.
Most compounds without a hit are left out; they make up all but 3.2% or so of the library.
ERb SRC1 inh: ER-beta (human) coactivator binding inhibition; inhibition, % at 25.6 µM; TR-FRET ER-beta LBD / SRC1-Cy5 peptide binding; receptor agonist-loaded with 1 µM estradiol; Q92731; hit rate 1.3% among 86,000;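 active means compounds whose percent inhibition of the receptor-coactivator binding signal exceeds about 50% in the single-dose screen, limit read from the data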;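 further: 0% = receptor plus peptide wells without compound and 100% = peptide-only wells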
Target sequence (Q92731 whole entry, looked up, the tested form may be a part): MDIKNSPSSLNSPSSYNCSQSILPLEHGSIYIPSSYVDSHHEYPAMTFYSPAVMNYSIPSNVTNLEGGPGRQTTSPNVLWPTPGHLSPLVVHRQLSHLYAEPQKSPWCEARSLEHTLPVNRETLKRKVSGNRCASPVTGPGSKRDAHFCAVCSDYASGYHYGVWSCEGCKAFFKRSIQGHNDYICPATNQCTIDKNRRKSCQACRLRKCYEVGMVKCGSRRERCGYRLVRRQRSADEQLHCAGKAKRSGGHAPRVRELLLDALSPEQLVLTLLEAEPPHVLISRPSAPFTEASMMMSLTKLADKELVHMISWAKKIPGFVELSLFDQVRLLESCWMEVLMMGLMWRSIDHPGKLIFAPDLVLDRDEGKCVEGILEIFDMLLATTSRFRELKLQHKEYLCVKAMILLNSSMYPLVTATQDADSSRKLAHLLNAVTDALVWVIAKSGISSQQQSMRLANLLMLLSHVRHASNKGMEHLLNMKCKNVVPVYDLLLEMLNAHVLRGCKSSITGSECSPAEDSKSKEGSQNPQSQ
FAK blocker: inhibitors of human focal adhesion kinase; biochemical FAK kinase activity assay; inhibition, %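 (tested at 7 µM)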; hit rate 0.84% among 97,000; in the data active means inhibition above about 19%;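 further: 0% = DMSO and 100% = reference compound high control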
ERa coact pot: ER-alpha (human) coactivator binding potentiation. P03372. TR-FRET ERalpha-LBD/SRC-Cy5 coactivator binding, 2 h; 100 = basal binding, no effect. coactivator binding (% of control), % at 25.6 µM. hit rate 1.3% among 86,000. AID 639; in the data active means activity above about 200%;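 further: binding measured in presence of low estradiol as agonist stimulus; 0% = peptide alone without receptor and 100% = receptor with peptide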
ERa coact inh: blocks coactivator binding to human estrogen receptor alpha | P03372 | hit rate 1.7% among 86,000 | inhibition, % at 25.6 µM | TR-FRET ER-alpha LBD / SRC-1 peptide, estradiol-bound; in the data active means inhibition above about 50%;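 further: 0% = receptor plus peptide control and 100% = peptide only without receptor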
* = called active by the depositor; x = no result given; [ ] = dose if it differs, or a comment.

SMILES	ERb SRC1 inh	FAK blocker	ERa coact pot	ERa coact inh
O=S(=O)(NCc1csc(-c2cccnc2)n1)c1cccs1	39	x	45	71*
Cc1oc(-c2ccc(Cl)cc2)nc1CN1CCCC(C(=O)NCc2cccnc2)C1 (configuration not stated)	53*	2	109	-7
COc1ccc(/C=C2\SC(=S)N(NC(=O)c3csc4c3CCCC4)C2=O)cc1	-7	-8	108	-1
O=C(NCCc1c[nH]c2ccc(Cl)cc12)c1cccnc1	-16	0	100	-1
O=C(COC(=O)CCNS(=O)(=O)c1ccc(Cl)cc1)NCc1ccco1	-23	-4	102	-19
O=C(NCc1ccc2c(c1)OCO2)c1cc2ncc(Br)cn2n1	78*[fluorescence artefact?]	9	24	80*[fluorescence artefact?]
COc1ccccc1NC(=O)CCn1c(=O)sc2ccccc21	-4	1	100	0
COc1ccc(-n2nnnc2SCC(=O)c2cccc(OC)c2)cc1	2	-2	131	1
N#Cc1c(OCC(=O)c2ccccc2)nc2c(c1-c1ccco1)CCc1ccccc1-2	13	4	230*	15
N#CC(C(=O)O)=C1CCCC1	20	1	93	14
O=C(CSc1nnc(-c2ccccn2)n1Cc1ccco1)c1ccccc1	-5	-1	95	-4
COc1ccc(OC)c(NC(=O)CCN2CCCCCC2)c1	48	3	46	51*[fluorescence artefact?]
COc1cc(C2CC(=O)N3CN(c4ccccc4C)CSC3=C2C#N)cc(OC)c1OC (configuration not stated)	5	-1	253*[fluorescence artefact?]	9
CCOC(=O)c1cc(C#N)c(SCc2ccc(C#N)cc2)nc1C	66*[fluorescence artefact?]	-2	252*[fluorescence artefact?]	72*[fluorescence artefact?]
Cc1nn(C(=O)Cn2ccc([N+](=O)[O-])n2)c(C)c1Br	x	-7	x	x
N#CC(C(=O)Nc1ccc(Cl)cc1)=C1Nc2ccccc2N1	6	6	163	54*
O=C(CSc1oc(-c2ccco2)nc1S(=O)(=O)c1ccccc1)NCC1CCCO1 (configuration not stated)	x	2	x	x
CCn1c(SCc2cccc(C)c2)nnc1-c1ccc(C)cc1	-18	2	139	-8
Cc1ccc(S(=O)(=O)N(C)c2ccc(C(=O)N3CCN(Cc4ccc5c(c4)OCO5)CC3)cc2)cc1	-9	1	89	-1
CCOC(=O)N1CCC(NS(=O)(=O)c2cc(Br)cc3c2N(C(=O)CC)CC3)CC1	1	x	99	13
O=C(Cc1cnn(-c2ccccc2)c1)c1ccc(O)c(O)c1O	85*[fluorescence artefact?]	-1	56	78*[fluorescence artefact?]
COc1ccccc1N(C(=O)c1snc(C(N)=O)c1N)C(C(=O)NC1CCCC1)c1ccco1 (configuration not stated)	-7	7	81	1
COc1cccc(OCC(=O)Nc2c(C(=O)Nc3ccc(OC)cc3OC)oc3ccccc23)c1	50*[fluorescence artefact?]	x	220*[fluorescence artefact?]	73*[fluorescence artefact?]
CC1CCC2(CC1)NC(=O)N(CC(=O)c1ccc[nH]1)C2=O (configuration not stated)	36	2	80	75*
COc1ccc(NC(=O)c2cc(-c3ccc(C)o3)nc3ccccc23)cc1OC	68*[fluorescence artefact?]	1	77	79*[fluorescence artefact?]
SMILES	ERb SRC1 inh	FAK blocker	ERa coact pot	ERa coact inh
COC(=O)c1c(NC(=O)c2nc3ccccc3s2)sc2c1CCN(C(C)=O)C2	5	6	129	-1
Cc1noc(/C=C/N(C)C)c1S(=O)(=O)N1CCc2ccccc21	-10	5	101	7
CCOC(=O)Cc1c(C)nc2c(-c3ccc(Cl)cc3)c(C)[nH]n2c1=O	18	-3	248*[fluorescence artefact?]	32
O=c1c2ccccc2nc2sc3ccccc3n12	x	20*	x	x
CCc1cc(C(=O)Cc2cnn(-c3ccccc3)c2)c(O)cc1O	-3	3	79	-9
COc1ccc2c(c1)-c1ccccc1S(=O)(=O)N2C(C)=O	63*[fluorescence artefact?]	-3	25	87*[fluorescence artefact?]
Oc1ccccc1-c1nc(NCc2ccco2)c2ccccc2n1	24	10	131	24
O=C(Cn1cc(C(=O)c2ccco2)c2ccccc21)NC1CCCC1	-1	-2	554*[fluorescence artefact?]	2
O=C(CN1CCN(c2ncccn2)CC1)Nc1ccccc1-n1cccc1	x	-2	x	x
Cc1nn(C)c(C)c1NC(=O)CSc1nc(-c2ccccc2Cl)nc2c1cnn2-c1ccccc1	49	-58	162	74*[fluorescence artefact?]
CSc1ccccc1NC(=O)c1cnccn1	43	-5	64	56*[fluorescence artefact?]
COc1ccc(-c2cc(C(F)(F)F)c3c(=O)n(-c4ccccc4)[nH]c3n2)cc1	29	5	74	22
CN(C)CC/C=C1/c2ccccc2Sc2c(O)cc(Cl)cc21	-10	40*	90	-2
Cn1c(=O)[nH]c(=O)c2c1nc(N1CCCC1)n2CCCSc1nc2ccccc2o1	-7	x	113	-6
Cc1ccc(CNC(=O)c2cc3c(=O)n4ccccc4nc3n(Cc3ccco3)c2=N)cc1	55*[fluorescence artefact?]	x	53	82*[fluorescence artefact?]
Cc1cc(NC(=O)Cn2c(C)nc3ccccc3c2=O)ccc1Br	9	2	265*	19
O=C(Nc1ccc(N2CCCCC2)cc1)c1ccccc1	x	5	x	x
Cc1ccc(S(=O)(=O)N2CCC(C(=O)Nc3nnc(-c4ccco4)s3)CC2)cc1	21	4	200*[fluorescence artefact?]	25
Cc1nc2cccc(C(=O)NCc3ccccc3)c2o1	40	1	76	64*
O=S(=O)(c1cccc(-c2csc(-c3ccccc3)n2)c1)N1CCOCC1	2	12	272*	-4
COc1nc(OC)nc(N2CCC(NC(=O)C(Cc3ccc(C(C)C)cc3)NC(C)=O)CC2)n1 (configuration not stated)	-12	1	115	-9
CCCc1cc(=O)oc2cc(OCC(=O)Nc3ccc4c(c3)OCCO4)ccc12	40	0	216*[fluorescence artefact?]	45
Cc1ccc(-n2[nH]c(C)c(/C=N/n3c(C)nc4ccccc4c3=O)c2=O)cc1	85*	-2	111	-1
CC(C)(C)c1ccc(-c2noc(CCC(=O)NCC3CCCO3)n2)cc1 (configuration not stated)	-7	0	100	-9
COc1ccc(CNC(=O)C2CC(c3cccc(OC)c3)=NO2)cc1 (configuration not stated)	73*[fluorescence artefact?]	-6	108	-6
SMILES	ERb SRC1 inh	FAK blocker	ERa coact pot	ERa coact inh
Cc1cc(NC(=O)CSc2nc(C(C)C)nc3sc4c(c23)CCCC4)no1	18	2	206*[fluorescence artefact?]	0
CC1(C)C(=O)Nc2ccccc2N1C(=O)COc1ccc(S(=O)(=O)N2CCOCC2)cc1Cl	88*[fluorescence artefact?]	16	23	85*[fluorescence artefact?]
CCCN(CC1CC1)S(=O)(=O)c1ccc(S(N)(=O)=O)cc1	x	-6	x	x
COc1nc(Nc2nc3ccccc3c(=O)[nH]2)nc2ccc(C)cc12	53*[fluorescence artefact?]	x	147	74*[fluorescence artefact?]
CCOC(=O)N1CCN(S(=O)(=O)c2ccc(C(=O)Nc3nc4ccccc4s3)cc2)CC1	30	-11	280*[fluorescence artefact?]	42
Cc1nnc(Oc2ccccc2)c2ccccc12	-4	-7	140	6
CC(C)COC(=O)c1nnsc1NC(=O)Nc1ccccc1	61*	9	113	64*[fluorescence artefact?]
CCOc1ncccc1C(=O)OCC(=O)N1CC(=O)Nc2ccccc21	11	-2	108	1
Cc1cc(NC(=O)c2cc(-c3cccc(Cl)c3)on2)no1	16	3	191	28
